About 83,000 compounds went through this panel and 20% of them were active in at least one assay; those are over-represented in the sample as a whole.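 Testing used 96-well plates and a 48-hour single-concentration exposure. Example: -40 means 40% of the starting cells died.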 Unmarked numbers belong to inactive results. Activity calls are given as the source filed them. The calls were made as follows: active = growth percent below 10; inactive = the rest.

For the first assay, the system named is MDA-MB-231 breast. As to the kind of experiment: NCI-60 one-dose screen, 48 h (100 = growth as untreated, 0 = no growth, -100 = all killed). The note with it: 10 µM.
`CS(=O)(=O)c1nccc(-c2c(-c3cccc(OCCN4CCOCC4)c3)nc3sccn23)n1`: the growth was 67.9%. For the molecule `C=CCSC(CC)(CC)C(=O)NC`, the growth was 114%. In the case of `CCn1c(SC/C(=N/O)c2ccccc2)nnc1-c1ccccc1`, the growth was 94.6%. Regarding `CCN(CC)CCOc1ccc2c(c1O)C(=O)c1ccccc1C2=O`, the growth was 82.8%. Turning to `CS(=O)(=O)c1nccc(-c2c(-c3cccc(O)c3)nc3sccn23)n1`, the growth is 74.4%. Consider `CC(=O)[C@H]1CC[C@]2(C)[C@@H]1CC[C@@H]1[C@@]3(C)CC(CCC#N)(CCC#N)C(=O)C(C)(C)[C@@H]3CC[C@]12C`, for which the growth is 105%. The same measure, in the same setting: for `COc1cc(-c2nn(-c3cccc(NC(=O)CN4CCOCC4)c3)cc2-c2cccnc2)ccc1Cl` the value was 83.1%; for `CNS(=O)(=O)Oc1ccc(-c2sc3cc(OS(=O)(=O)NC)ccc3c2C(=O)c2ccc(OCCN3CCCCC3)cc2)cc1`, 79.1%; for `Clc1ccc(/C=C2\CCCC3C2=Nc2ccccc2NC3c2ccc(Cl)cc2)cc1` (stereo unspecified), 97.6%. As to `CCOS(=O)(=O)c1c(C(C)C)cc(C(C)C)cc1C(C)C`, the growth was 99.5%. The same measure, in the same setting: for `COc1cc(/C=C/c2cc(/C=C/c3ccc(O)c(OC)c3)n(C(=O)Nc3ccccc3Cl)n2)ccc1O` the value was 17.7%.

The next assay deals with RXF 393 renal. The assay is described as above. The conditions noted are these: 10 µM.
Take `CCN1CCN(CCC(=O)Nc2cccc(-n3cc(-c4ccncc4)c(-c4ccc(Cl)c(OC)c4)n3)c2)CC1`: the growth is -7.05% (active). Still for that read-out and setting: the figure for `O=C1/C=C/[C@@H](O)[C@@H]2C[C@@H](O)C[C@H]2/C=C/CCC[C@H](C(F)(F)F)O1` is -28.8% (active); for `CC[C@@H](C(=O)[C@@H](C)[C@@H](O)[C@H](C)[C@@H]1O[C@@H]([C@@H](CC)C(=O)N(CC)CC)CC[C@@H]1C)C1O[C@]2(C=CC(=O)[C@]3(CC[C@@](C)([C@H]4CC[C@](O)(CC)[C@H](C)O4)O3)O2)[C@H](C)C[C@@H]1C` (stereo partly specified) it is 28.2%. Still for that read-out and setting: for `COc1ccc(-c2cc(-c3ccc(Cl)cc3)nc(SCCCCCCC(=O)NO)n2)cc1OC` the value was 57.5%. With `N#CCc1csc(Cc2ccccc2)n1`, the growth is 119%. Consider `CC(C)(C)OC(=O)CN1CCc2c(sc3ncnc(N/N=C/c4ccccc4Br)c23)C1`, for which the growth is 70.3%. For `CC(CN(C)C)Oc1ccccc1NC1=C(Cl)C(=O)C(Nc2ccccc2OC(C)CN(C)C)=C(Cl)C1=O` (stereo unspecified), the growth was -90.7% (active). For `Nc1ccn(Cc2nnc(CCC(=O)c3nc4ccccc4[nH]3)o2)c(=O)n1`, the growth was 98.5%. In the case of `CC(C)(C)OC(=O)CN1CCc2c(sc3ncnc(N/N=C/c4cccc5ccccc45)c23)C1`, the growth is 55.9%. In the case of `CCOC(=O)c1cc(C(=O)c2ccc(Cl)cc2)n2ccc(-c3cc[n+](CC(=O)c4ccc(OC)cc4)cc3)cc12`, the growth is 73.6%. Turning to `NS(=O)(=O)Oc1ccc(NC(=O)C2CCCCCC2)cc1`, the growth is 116%. As to `NNC(=O)Oc1c(Cl)cc(Cl)cc1[N+](=O)[O-]`, the growth is 113%.

As for `O=C1c2ccccc2C(=O)c2c1ccc(C(Br)Br)c2[N+](=O)[O-]`, the growth is 48.6%. As for `COc1ccc(NC(=O)C2CC3C=CC2C3)c([N+](=O)[O-])c1` (stereo unspecified), the growth is 99.8%. As to `CC[C@@H](C(=O)[C@H](C)[C@H](O)[C@@H](C)[C@H]1O[C@H]([C@@H](CC)C(=O)N(CC)CC)CC[C@H]1C)C1O[C@]2(C=C[C@@H](O)[C@]3(CC[C@@](C)([C@H]4CC[C@](O)(CC)[C@H](C)O4)O3)O2)[C@H](C)C[C@@H]1C` (stereo partly specified), the growth is 14%. Consider `COc1cc(-c2nn(-c3cccc(NC(=O)NCCNC(=O)c4cccc(C(F)(F)F)c4)c3)cc2-c2ccncc2)ccc1Cl`, for which the growth is 15.3%. Still for that read-out and setting: the figure for `O=C(O)c1cc([N+](=O)[O-])ccc1Oc1ccccc1` is 107%; for `CCOC(=O)c1cc(C(=O)c2cc(OC)c(OC)c(OC)c2)n2nc(C)ccc12` it is 33.6%; for `CC[C@@H](C(=O)[C@@H](C)[C@@H](O)[C@H](C)[C@@H]1O[C@@H]([C@@H](CC)C(=O)O)CC[C@@H]1C)C1O[C@]2(C=CC(=O)[C@]3(CC[C@@](C)([C@H]4CC[C@](O)(CC)[C@H](C)O4)O3)O2)[C@H](C)C[C@@H]1C` (stereo partly specified) it is 25.8%. The same measure, in the same setting: for `Cc1ccc(S(=O)(=O)N(C)CCCCCC(=O)O)cc1` the value was 103%. The same measure, in the same setting: the figure for `COc1ccc(C2=Cn3c(CCC(=O)c4nc5ccccc5[nH]4)nnc3SC2)cc1` is 112%; for `CCCN(CCC)C(=O)[C@H](CC)[C@@H]1CC[C@@H](C)[C@@H]([C@H](C)[C@@H](O)[C@@H](C)C(=O)[C@H](CC)C2O[C@]3(C=C[C@@H](O)[C@]4(CC[C@@](C)([C@H]5CC[C@](O)(CC)[C@H](C)O5)O4)O3)[C@H](C)C[C@@H]2C)O1` (stereo partly specified) it is -6.32% (active). As for `OCC1OC(n2cnc3c(NCc4ccco4)ncnc32)C(O)C1O` (stereo unspecified), the growth is -13.7% (active). In the case of `CC[C@@H](C(=O)[C@H](C)[C@H](O)[C@@H](C)[C@H]1O[C@H]([C@@H](CC)C(=O)O)CC[C@H]1C)C1O[C@]2(C=C[C@@H](O)[C@]3(CC[C@@](C)([C@H]4CC[C@](O)(CC)[C@H](C)O4)O3)O2)[C@H](C)C[C@@H]1C` (stereo partly specified), the growth is -8.61% (active). Regarding `O=C(/C=C/c1cccc(B(O)O)c1)c1cccc(B(O)O)c1`, the growth is -86.7% (active).

As for `Cc1ccc(Cl)cc1NC(=O)CCl`, the growth was 91.8%.

As to `COc1cc(/C=C/c2cc(/C=C/c3ccc(O)c(OC)c3)nc(N)n2)ccc1O`, the growth is -63.9% (active). Still for that read-out and setting: for `C/C(=N\O)c1ccc(NC(=O)CSc2nnc(-c3ccccc3)n2-c2ccccc2)cc1` the value was 99.9%; for `O=C(NCCCNS(=O)(=O)c1ccc(Cl)cc1)Nc1ccc(-n2cc(-c3ccncc3)c(-c3ccc(Cl)c(O)c3)n2)cc1`, 18.9%; for `CS(=O)(=O)c1nccc(-c2c(-c3cccc(OCCN4CCOCC4)c3)nc3sccn23)n1`, 89.2%.

In the case of `C=CCSC(CC)(CC)C(=O)NC`, the growth is 107%. For the molecule `CCn1c(SC/C(=N/O)c2ccccc2)nnc1-c1ccccc1`, the growth was 117%. As to `CCN(CC)CCOc1ccc2c(c1O)C(=O)c1ccccc1C2=O`, the growth was 77.7%. For `CS(=O)(=O)c1nccc(-c2c(-c3cccc(O)c3)nc3sccn23)n1`, the growth is 85%. As to `CC(=O)[C@H]1CC[C@]2(C)[C@@H]1CC[C@@H]1[C@@]3(C)CC(CCC#N)(CCC#N)C(=O)C(C)(C)[C@@H]3CC[C@]12C`, the growth is 90.6%. Take `COc1cc(-c2nn(-c3cccc(NC(=O)CN4CCOCC4)c3)cc2-c2cccnc2)ccc1Cl`: the growth is 85.1%. Regarding `CNS(=O)(=O)Oc1ccc(-c2sc3cc(OS(=O)(=O)NC)ccc3c2C(=O)c2ccc(OCCN3CCCCC3)cc2)cc1`, the growth was 38.8%. Consider `Clc1ccc(/C=C2\CCCC3C2=Nc2ccccc2NC3c2ccc(Cl)cc2)cc1` (stereo unspecified), for which the growth was 65.3%. With `CCOS(=O)(=O)c1c(C(C)C)cc(C(C)C)cc1C(C)C`, the growth was 108%. Regarding `COc1cc(/C=C/c2cc(/C=C/c3ccc(O)c(OC)c3)n(C(=O)Nc3ccccc3Cl)n2)ccc1O`, the growth was -50.3% (active).

The values are drawn from PubChem BioAssay (NCI).
